Six1-Eya2 blk – Six1/Eya2 interaction inhibition; Q15475+O00167; activity change, % (test concentration not listed); AlphaScreen GST-Six1/His-Eya2 binding, biochemical; active compounds read low; 360,000 tested, 0.56% active; in the data active = activity change below about -65%; inconclusive = mostly about -30% to -63%
Target sequence (O00167 whole entry, looked up): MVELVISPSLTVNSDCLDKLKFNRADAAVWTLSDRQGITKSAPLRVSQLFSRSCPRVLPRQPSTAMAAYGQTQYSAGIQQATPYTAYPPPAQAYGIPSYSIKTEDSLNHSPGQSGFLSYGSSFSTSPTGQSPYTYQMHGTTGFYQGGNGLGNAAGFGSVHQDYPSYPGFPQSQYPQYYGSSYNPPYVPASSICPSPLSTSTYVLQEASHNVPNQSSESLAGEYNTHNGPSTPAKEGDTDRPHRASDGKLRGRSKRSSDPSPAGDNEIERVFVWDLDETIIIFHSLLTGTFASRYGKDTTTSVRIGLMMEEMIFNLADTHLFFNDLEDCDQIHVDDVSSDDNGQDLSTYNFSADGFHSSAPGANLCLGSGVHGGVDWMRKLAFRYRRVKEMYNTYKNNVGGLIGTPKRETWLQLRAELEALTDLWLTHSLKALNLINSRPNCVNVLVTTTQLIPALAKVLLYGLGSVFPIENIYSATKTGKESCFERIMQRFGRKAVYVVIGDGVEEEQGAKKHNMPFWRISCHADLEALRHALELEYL
Target sequence (Q15475 whole entry, looked up): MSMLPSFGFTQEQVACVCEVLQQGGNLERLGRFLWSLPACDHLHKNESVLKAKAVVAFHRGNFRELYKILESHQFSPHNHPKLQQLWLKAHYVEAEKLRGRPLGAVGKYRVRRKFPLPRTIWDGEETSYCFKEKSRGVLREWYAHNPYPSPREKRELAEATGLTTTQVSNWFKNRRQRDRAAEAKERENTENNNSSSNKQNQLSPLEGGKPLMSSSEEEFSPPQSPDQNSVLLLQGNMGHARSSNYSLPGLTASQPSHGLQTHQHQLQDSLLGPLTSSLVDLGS
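Six1/Eya2 binding was read as AlphaScreen signal after compounds were pinned into GST-Six1 plus His-tagged Eya2 (5X stock 250/500 nM) in pH 8.0 Tris/NaCl/TCEP buffer, beads added, then incubated 1 h, 37 C, dark.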
CtBP-E1A inh – inhibitors of CtBP/E1A interaction; 340,000 tested, 0.49% active; AlphaScreen GST-E1A/His-CtBP binding, 1536-well; active compounds read low; activity change, % (test concentration not listed); in the data active = activity change below about -65%; inconclusive = mostly about -30% to -63%
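Steps: dispense buffer (Tris pH 8.0, NaCl 300 mM, TCEP 1 mM, BSA, Tween 20); add 5X protein mix (GST-E1A, His-CtBP, 125 nM each); pin 23 nL compound; 2 h at 37 °C, dark; add 5X beads (50 ug/mL); 1 h; read.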
Eya2 inh – blocks the phosphatase activity of human Eya2. O00167. recombinant Eya2, OMFP fluorescence dephosphorylation (OMFP is methylfluorescein phosphate). Potency, µM (highest dose often 76.9 µM), hits mostly inhibitors. 330,000 tested, 0.006% active. AID 488837
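Eya2 (0.2 uM) preincubated 10 min at ambient with compound, then OMFP substrate added at 50 uM; 10 min reaction in 50 mM HEPES pH 7.5, 50 mM NaCl, 5 uM MgCl2, 0.05% BSA, 1 mM DTT. Fluorescence read at Ex 485/Em 525 nm.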
B2AR arrestin – agonists driving beta-arrestin recruitment to human beta2-adrenergic receptor; Potency, µM (titrated, usually from 46.1 µM), usual class: activators; P07550; beta-arrestin recruitment to beta2AR, cell-based reporter; 330,000 tested, 0.02% active; also: nearly all actives have a fitted effect of over 65% in size
L3MBTL1 inh – inhibitors of human L3MBTL1 | AlphaScreen L3MBTL1–H3K9me1 peptide binding | AID 485360 | Q9Y468 | 230,000 tested, 0.66% active | Potency, µM (series often up to 57.1 µM), hits mostly inhibitors; also: nearly all actives have a fitted effect of over 60% in size
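Displacement of a biotinylated histone H3(1-15) peptide monomethylated at Lys9 (75 nM) from L3MBTL1 (50 nM) was measured by AlphaScreen after a 30 min room-temperature compound incubation; cefsulodin titration served as intraplate control.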
A number is an active result; . = inactive; ? = inconclusive; / = not tested or not shown; [ ] = another dose, or the depositor's remark. Rows were chosen to be rich in hits. Some 0.9% of all compounds tested hit in one or more screens of this group. Unless noted, calls follow the shape of the dose curve; as a rule, active = well fitted curve in the direction sought with a large enough effect; inconclusive = small, poorly fitted or top-dose-only effect, or another doubt; inactive = no such curve, though single readings can be large; an effect the other way counts as inactive or inconclusive.

SMILES	Six1-Eya2 blk	CtBP-E1A inh	Eya2 inh	B2AR arrestin	L3MBTL1 inh
Oc1c(Br)cc(Br)cc1/C=N/n1c(-c2ccccc2)n[nH]c1=S	.	/	.	.	.[2.29 µM]
CCN(CC)CC(O)CNc1ccnc2c(Cl)ccc(Cl)c12 (stereo unspecified)	.	.	/	/	/
O=C(NNC(=O)c1ccccn1)c1ccc(OC(F)F)cc1	-84.4	-78.0	.	.	.
COc1cc(/C=C2/SC(=Nc3ccc(O)cc3)NC2=O)cc(OC)c1O	-71	.	.	.	?
O=C1CC(c2ccco2)CC(O)=C1C=Nc1ccccc1-c1ccccc1 (stereo unspecified)	.	.	.	.	/
Nc1cc(=O)[nH]c(SCC(=O)Nc2ccc(N3CCCCC3)cc2)n1	.	.	.	.	.
COc1cc(SC#N)ccc1N=Cc1c(C)[nH]n(-c2ccc(C)c(C)c2)c1=O	-65.6	?	.	.	.
C[n+]1c(/C=C/c2ccc(O)cc2)ccc2ccccc21	.	.	.	.	/
COc1cc(/C=N/NC(=O)CNC(=O)c2ccco2)ccc1O	.	.	.	.	.
CCCCN(C(=O)c1cc(CN2C(=O)c3ccccc3C2=O)ccc1OC)c1c(N)n(CC(C)C)c(=O)[nH]c1=O	.	.	/	/	/
COc1ccccc1NS(=O)(=O)c1cc(NC(=O)c2cnccn2)ccc1N1CCOCC1	?	-73	.	.	.
Cc1cccnc1NCc1ccc(O)c2ncccc12	-90.3	-91.1	.	?	28.2µM
O=C(O)CCNc1cc(N2CCN(C(=O)c3ccco3)CC2)c2noc3c2c1C(=O)c1ccccc1-3	-74	-85	.	.	/
Cc1nc2ccc(C(=O)N/N=C/c3ccccc3O)cc2[nH]1	-80	-88	.	.	/
COCCNc1nc(Nc2ccc(C)cc2C)c2sccc2n1	.	.	/	/	/
O=C1CCC2(CCCCC2)N1	.	.	/	/	/
O=C(NCc1ccccn1)c1c(-c2ccccc2)sc2ccccc12	.	.	.	.	.
O=C(NCCN1CCC(n2c(=O)[nH]c3ccccc32)CC1)c1cc(F)cc(F)c1	.	.	/	/	/
C=CCSC1=N/C(=C\C=C\c2ccco2)C(=O)S1	.	.	.	.	2.8µM
Cc1cccc(N2CCN(C(C(=O)NCc3ccccc3)c3ccc(F)cc3)CC2)c1C (stereo unspecified)	.	.	/	/	/
O=C(NNc1ccccn1)C(=O)NNS(=O)(=O)c1ccc(Cl)cc1	-85	?	?	.	.
CCOc1ccc(N2CC(C(=O)NCC(=O)Nc3ccc(F)c(F)c3F)CC2=O)cc1 (stereo unspecified)	.	.	.	.	.
CN(C(=O)c1ccc(NC(=O)C2CCCN(C(=O)OC(C)(C)C)C2)cc1)C1CCC1 (stereo unspecified)	.	/	.	.	.
COc1cccc(/C=N/n2c(-c3cc(C)[nH]n3)n[nH]c2=S)c1O	-68	-81	.	.	.
Cc1ccc(Nc2c(-c3ccccn3)nc3ccc(C)cn23)cc1	-93.0	/	.	.	/
SMILES	Six1-Eya2 blk	CtBP-E1A inh	Eya2 inh	B2AR arrestin	L3MBTL1 inh
COc1cc(N(C)C)ccc1C=c1c2ccccc2n2c1cc(-c1ccccc1)[n+]2C	-80.3	-79.9	/	/	/
COC(=O)c1ccc(C(=O)OC)c(NC(=O)CSc2cccc[n+]2[O-])c1	.	.	.	5µM	.
Cc1ccc(/C=C2\SC(=S)N(CC3CCCO3)C2=O)o1 (stereo unspecified)	.	.	.	.	?
COC1=C(Nc2ccccc2OC)C(=O)c2ccccc2C1=O	?	?	?	.	20µM
Nc1c(N2CCOCC2)cc(Cl)c2nonc12	.	?	.	.	.
O=C(N/N=C/c1cc(Br)ccc1O)C(c1ccncc1)N1CCOCC1 (stereo unspecified)	-89	.	.	.	?
CC(=O)c1ccc(NC(=O)c2ccc(C)c(S(=O)(=O)N3CCOCC3)c2)cc1	.	.	.	.	/
O=C(CSc1ccc(-c2ccccn2)nn1)NCc1ccccc1	-76	?	.	.	/
Cc1cccc(C)c1N1C(=O)[C@@H]2C(c3ccccc3Cl)=NO[C@@H]2C1=O	.	.	.	.	.
O=C(C[C@H]1C[C@@H]2c3cc(NC(=O)c4ccc5c(c4)OCO5)ccc3O[C@@H]2[C@H](CO)O1)NCc1cc(F)ccc1F	-70	-67	/	/	/
O=C1/C(=C/c2ccco2)SC(=S)N1CC1CCCO1 (stereo unspecified)	?	.	.	.	15.8µM
Oc1ccccc1-c1nc(NC2CCCC2)c2ccccc2n1	.	.	.	.	/
COC(=O)c1cc(NC(=O)Cc2cccs2)cc(C(=O)OC)c1	.	/	.	.	?
Cn1c(NN)nc2sc3c(c2c1=O)CC(C)(C)OC3	?	-76.6	.	.	.
Cc1cc(C)n2c(NC3CCCCC3)c(-c3ccccn3)nc2n1	-78	?	/	/	/
COc1ccc(CCN2C(=O)/C(=C\c3ccco3)SC2=S)cc1OC	.	.	.	.	17.8µM
O=C(CSc1ncccn1)NCc1ccc(F)cc1	.	.	.	.	.
Cc1ccc(N(CC(=O)Nc2ccc(Br)c(C)c2)S(=O)(=O)c2c(C)[nH]c(=O)[nH]c2=O)cc1	.	.	.	.	/
COc1cc(/C=N/NC(=O)CCC(=O)NCc2ccccc2)cc(OC)c1OC	.	-66	.	.	.
Cc1c(S(=O)(=O)NC2CCCCCC2)c(=O)n(C)c(=O)n1C	.	.	.	.	.
COc1cnc(-c2ccccn2)nc1Oc1ccccc1Cl	.	.	.	.	.
O=C(Nc1ccc2c(c1)nc1n2CCN(Cc2ccccc2)C1)c1cccs1	-79.6	-87.2	.	.	/
Oc1cccc(NC(=S)N=Nc2c(O)[nH]c3ccccc23)c1	?	-68.5	.	.	?
